This is an account of results in PubChem BioAssay (EPA / NIEHS).

By AC50 is commonly meant the concentration giving half of the maximal activity seen.

Inconclusive results are not listed. Activity calls are given as the source filed them. The calls were made as follows, unless noted: active = hit-call score of the fitted dose curve at least 0.9, where 1 is the maximum; inactive = score below 0.9.

Assay [1] deals with Glucocorticoid receptor (Homo sapiens) (UniProt P04150). As to the kind of experiment: ATG_GR_TRANS: Attagene TRANS-FACTORIAL HepG2 Assay for human Glucocorticoid Receptor (GR) (AID 2282978; active = hit-call score of the fitted dose curve at least 0.9, where 1 is the maximum;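 also: activators score as hits since higher reporter transcript over DMSO is fitted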). The note with it: HepG2 Attagene TRANS GR reporter, mRNA transcription. A digest of the protocol:
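Exogenous NR-GAL4 fusion activity was assessed through induced GAL4-UAS reporter transcripts in transfected human HepG2 cells, quantified after 24 h by RT-PCR and fluorescent capillary electrophoresis with DMSO as baseline.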

For assay [2], the target named is Nuclear receptor subfamily 4 group A member 2 (Homo sapiens) (UniProt P43354). As to the kind of experiment: ATG_NURR1_TRANS: Attagene TRANS-FACTORIAL HepG2 Assay for human Nuclear Receptor Related Protein 1 (NURR1) (AID 2282985; active = hit-call score of the fitted dose curve at least 0.9, where 1 is the maximum). To be noted: HepG2 Attagene TRANS reporter, mRNA readout. The method in brief:
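Read-out: reporter mRNA induction by RT-PCR plus capillary electrophoresis with fluorescence detection, after 24 h dosing of transfected HepG2 cells. Exogenous NR-Gal4 chimera activity drives GAL4-UAS reporter; activity fitted upward versus DMSO.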

Assay [3] concerns the target Nuclear respiratory factor 1 (Homo sapiens) (UniProt Q16656). As to the kind of experiment: ATG_NRF1_CIS: Attagene CIS-FACTORIAL HepG2 Assay for human Nuclear Respiratory Factor 1 (NRF1) Orphan Gene (AID 2282987). The note with it: HepG2 NRF1 cis-element reporter, Attagene multiplex; actives raise or lower the signal. A digest of the protocol:
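Using DMSO as baseline, gain- or loss-of-signal was fitted for reporter mRNA levels in HepG2 cells transiently transfected with cis-regulated reporter units. Samples were taken 24 h after dosing and read by RT-PCR with capillary electrophoresis.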

A short description of assay [4]: ATG_NFI_CIS: Attagene CIS-FACTORIAL HepG2 Assay for human Nuclear Factor I (NFI) (AID 2282989). To be noted: HepG2 cis-regulatory reporter, NFI response element transcription; actives raise or lower the signal. The method in brief: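 Transient MRTU transfection of HepG2 → 24 h chemical dosing → total RNA, oligo(dT) RT → PCR, 6-FAM primer extension, HpaI cut → capillary electrophoresis. Endpoint fitted bidirectionally relative to DMSO.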

Assay [5] concerns the target Myc proto-oncogene protein (Homo sapiens) (UniProt P01106). As to the kind of experiment: ATG_Myc_CIS: Attagene CIS-FACTORIAL HepG2 Assay for human Myelocytomatosis (Myc) Proto-Oncogene Transcription Factor (AID 2282990). The note with it: HepG2, Attagene cis-reporter transcription factor activity; actives raise or lower the signal. A digest of the protocol:
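Transiently transfected HepG2 cells bearing cis-promoter reporter units for endogenous transcription factors; 24 h exposure. Reporter mRNA measured by RT-PCR, 6-FAM primer extension, HpaI cut and capillary electrophoresis; bidirectional fit relative to DMSO.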

Assay [6] can be described thus: ATG_NF_kB_CIS: Attagene CIS-FACTORIAL HepG2 Assay for human Nuclear Factor Kappa B (NF-kB) (AID 2282991). To be noted: HepG2 Attagene cis-factorial NF-kB reporter mRNA; actives raise or lower the signal. A digest of the protocol: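 Endpoint from a 52-component multiplexed HepG2 reporter panel: cis-regulated transcription units transiently transfected, 24 h dosing, reporter mRNA quantified by RT-PCR and capillary electrophoresis, scored as increase or decrease against DMSO.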

A short description of assay [7]: ATG_NRF2_ARE_CIS: Attagene CIS-FACTORIAL HepG2 Assay for human Nuclear Factor Erythroid 2 Related Factor 2 (NFR2) response to Antioxidant Response Elements (ARE) (AID 2282992).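 As to AC50: reporter mRNA level measured by RT-PCR and capillary electrophoresis fluorescence.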 To be noted: HepG2 Attagene ARE/NRF2 reporter, transcription factor activity; actives raise or lower the signal. The method in brief: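 Fluorescence intensity of reporter-specific cDNA fragments, separated by capillary electrophoresis, reflects mRNA induction in transfected HepG2 cells at 24 h. Activity is fitted bidirectionally, DMSO serving as baseline.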

The target in assay [8] is Cellular tumor antigen p53 (Homo sapiens) (UniProt P04637). As to the kind of experiment: ATG_p53_CIS: Attagene CIS-FACTORIAL HepG2 Assay for human p53 Transcription Factor (AID 2282994). To be noted: HepG2 p53 cis-element reporter, Attagene mRNA; actives raise or lower the signal. A digest of the protocol:
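Transiently transfected HepG2 (multiple cis reporter transcription units); exposure 24 h; reporter RNA via RT-PCR, 6-FAM extension, 2 h HpaI digest at 37 C, CE detection; DMSO baseline.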

A short description of assay [9]: BSK_3C_TissueFactor: BioMAP Diversity Plus: 3C Assay for Tissue Factor Biomarker Activity (AID 2282997). The note with it: BioMAP 3C HUVEC, tissue factor biomarker readout; actives raise or lower the signal. The method in brief: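 Tissue Factor measured by ELISA, 24 h after treatment of primary HUVEC in the BioMAP 3C setting.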
Assay [10] in a line: BSK_3C_uPAR: BioMAP Diversity Plus: 3C Assay for Urokinase-type plasminogen activator receptor (uPAR) Biomarker Activity (AID 2282998). The note with it: BioMAP 3C HUVEC, uPAR biomarker ELISA; actives raise or lower the signal. A digest of the protocol:
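ELISA readout of uPAR on human vascular endothelium (umbilical vein primary cells), taken 24 h after chemical dosing. Increases and decreases are both fitted relative to DMSO vehicle.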

The nature of assay [11]: BSK_3C_VCAM1: BioMAP Diversity Plus: 3C Assay for Vascular cell adhesion molecule 1 (VCAM1) Biomarker Activity (AID 2282999). To be noted: BioMAP 3C HUVEC, VCAM1 ELISA, cytokine-stimulated; actives raise or lower the signal. A digest of the protocol:
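HUVEC primary cells, 24 h compound exposure; VCAM-1 by ELISA; gain/loss of signal fitted bidirectionally vs DMSO baseline.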
(In general: In an ELISA, binding on a coated surface is turned into a signal by an enzyme label.)

Assay [12] in a line: BSK_4H_Eotaxin3: BioMAP Diversity Plus: 4H Assay for Eotaxin 3 Biomarker Activity (AID 2283000).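 As to outcome: CCL26 protein level quantified by ELISA in parallel with SRB cytotoxicity check.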 The note with it: primary human endothelial cells (HUVEC); actives raise or lower the signal. The method in brief:
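Eotaxin-3 (CCL26) levels were measured by ELISA in HUVEC primary cultures 24 h post-dosing. Gain or loss of signal was fitted in both directions, with DMSO serving as baseline and negative control.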

The target of assay [13] is Transcriptional activator Myb (Homo sapiens) (UniProt P10242). As to the kind of experiment: ATG_Myb_CIS: Attagene CIS-FACTORIAL HepG2 Assay for human Myeloblastosis (Myb) Proto-Oncogene Transcription Factor (AID 2282986). The note with it: HepG2 Attagene CIS-FACTORIAL Myb reporter transcription; actives raise or lower the signal. The method in brief:
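In this HepG2 transient-transfection format, cis-regulated reporter mRNA is quantified 24 h post-dosing by RT-PCR with capillary electrophoresis, fitted bidirectionally to DMSO baseline.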

Assay [14] in a line: ATG_Oct_MLP_CIS: Attagene CIS-FACTORIAL HepG2 Assay for human Octamer-Binding Transcription Factor (Oct) (AID 2282993). To be noted: HepG2 Attagene cis-factorial Oct reporter, mRNA; actives raise or lower the signal. The method in brief: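 Transient MRTU transfection of HepG2 → 24 h compound treatment → RNA isolation, reverse transcription, PCR → 6-FAM primer extension, HpaI digest → capillary electrophoresis. Activity fitted both directions against DMSO.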

Assay [15] can be described thus: ATG_M_06_TRANS: Attagene TRANS-FACTORIAL HepG2 Assay for M06 Transcription Factor (Internal Marker) (AID 2282983; active = hit-call score of the fitted dose curve at least 0.9, where 1 is the maximum;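 also: reporter transcript level by RT-PCR then capillary electrophoresis fluorescence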). The note with it: HepG2 Attagene TRANS M06 internal marker reporter. The method in brief: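 mRNA levels of a reporter transcript, quantified as FAM fluorescence on capillary electrophoresis, served as readout. HepG2 cells expressing exogenous GAL4-chimera reporter constructs were exposed for 24 h. Gain of signal over DMSO was evaluated.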

A short description of assay [16]: ATG_M_32_TRANS: Attagene TRANS-FACTORIAL HepG2 Assay for M32 Transcription Factor (Internal Marker) (AID 2282984; active = hit-call score of the fitted dose curve at least 0.9, where 1 is the maximum;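 also: transcript level of a background control reporter unit measured by RT-PCR and capillary electrophoresis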). The note with it: HepG2 Attagene TRANS M32 internal marker reporter. The method in brief: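 Read-out: fluorescent reporter cDNA fragments resolved by capillary electrophoresis after RT-PCR of total RNA. Transfected HepG2 cells were exposed to chemical for 24 h. Activity scored in the positive direction relative to DMSO.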

For assay [17], the target named is Hepatocyte nuclear factor 4-alpha (Homo sapiens) (UniProt P41235). As to the kind of experiment: ATG_HNF4a_TRANS: Attagene TRANS-FACTORIAL HepG2 Assay for human Hepatocyte Nuclear Factor 4 alpha (HNF4a) (AID 2282982; active = hit-call score of the fitted dose curve at least 0.9, where 1 is the maximum). The note with it: HepG2 HNF4a transactivation reporter, mRNA readout. A digest of the protocol:
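Transient MRTU transfection of HepG2, 24 h dosing. Readout: reporter mRNA via RT-PCR + capillary electrophoresis, fluorescence; activity fit upward relative to DMSO control.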

Nuclear respiratory factor 1 (Homo sapiens), sequence (Q16656 whole entry, looked up): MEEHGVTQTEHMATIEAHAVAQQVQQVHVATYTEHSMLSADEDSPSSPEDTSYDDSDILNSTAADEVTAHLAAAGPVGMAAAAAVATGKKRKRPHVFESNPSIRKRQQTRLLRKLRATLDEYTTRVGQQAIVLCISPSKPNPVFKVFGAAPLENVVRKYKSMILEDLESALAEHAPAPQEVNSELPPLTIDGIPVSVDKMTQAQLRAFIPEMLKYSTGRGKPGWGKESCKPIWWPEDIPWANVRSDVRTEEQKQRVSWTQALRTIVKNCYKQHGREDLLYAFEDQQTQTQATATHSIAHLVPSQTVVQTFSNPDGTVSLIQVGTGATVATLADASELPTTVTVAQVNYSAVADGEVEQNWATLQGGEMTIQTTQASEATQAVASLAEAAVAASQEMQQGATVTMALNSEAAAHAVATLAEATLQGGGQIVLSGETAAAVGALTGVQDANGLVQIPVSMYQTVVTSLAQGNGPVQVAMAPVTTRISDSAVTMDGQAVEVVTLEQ
Glucocorticoid receptor (Homo sapiens), sequence (P04150 whole entry, looked up, the tested form may be a part): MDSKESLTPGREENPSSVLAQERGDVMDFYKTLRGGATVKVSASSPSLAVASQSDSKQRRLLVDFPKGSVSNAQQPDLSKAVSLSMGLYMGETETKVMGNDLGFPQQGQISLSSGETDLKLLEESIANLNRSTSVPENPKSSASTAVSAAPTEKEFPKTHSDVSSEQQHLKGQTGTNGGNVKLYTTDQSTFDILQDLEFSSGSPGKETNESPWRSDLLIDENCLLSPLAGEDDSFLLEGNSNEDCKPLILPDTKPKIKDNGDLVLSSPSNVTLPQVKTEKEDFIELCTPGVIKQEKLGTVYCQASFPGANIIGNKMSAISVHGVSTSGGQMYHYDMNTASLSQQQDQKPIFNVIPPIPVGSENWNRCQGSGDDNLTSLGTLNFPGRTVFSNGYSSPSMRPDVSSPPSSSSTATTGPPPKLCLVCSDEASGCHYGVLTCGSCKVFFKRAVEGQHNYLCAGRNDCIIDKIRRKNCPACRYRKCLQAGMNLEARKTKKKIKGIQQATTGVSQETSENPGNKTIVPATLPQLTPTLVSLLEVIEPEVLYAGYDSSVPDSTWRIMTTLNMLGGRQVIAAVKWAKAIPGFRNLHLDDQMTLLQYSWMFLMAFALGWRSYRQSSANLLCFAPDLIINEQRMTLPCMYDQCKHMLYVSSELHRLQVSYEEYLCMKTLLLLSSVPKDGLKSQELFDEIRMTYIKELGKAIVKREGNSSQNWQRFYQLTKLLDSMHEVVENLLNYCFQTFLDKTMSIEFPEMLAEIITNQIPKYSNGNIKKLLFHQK
Transcriptional activator Myb (Homo sapiens), sequence (P10242 whole entry, looked up): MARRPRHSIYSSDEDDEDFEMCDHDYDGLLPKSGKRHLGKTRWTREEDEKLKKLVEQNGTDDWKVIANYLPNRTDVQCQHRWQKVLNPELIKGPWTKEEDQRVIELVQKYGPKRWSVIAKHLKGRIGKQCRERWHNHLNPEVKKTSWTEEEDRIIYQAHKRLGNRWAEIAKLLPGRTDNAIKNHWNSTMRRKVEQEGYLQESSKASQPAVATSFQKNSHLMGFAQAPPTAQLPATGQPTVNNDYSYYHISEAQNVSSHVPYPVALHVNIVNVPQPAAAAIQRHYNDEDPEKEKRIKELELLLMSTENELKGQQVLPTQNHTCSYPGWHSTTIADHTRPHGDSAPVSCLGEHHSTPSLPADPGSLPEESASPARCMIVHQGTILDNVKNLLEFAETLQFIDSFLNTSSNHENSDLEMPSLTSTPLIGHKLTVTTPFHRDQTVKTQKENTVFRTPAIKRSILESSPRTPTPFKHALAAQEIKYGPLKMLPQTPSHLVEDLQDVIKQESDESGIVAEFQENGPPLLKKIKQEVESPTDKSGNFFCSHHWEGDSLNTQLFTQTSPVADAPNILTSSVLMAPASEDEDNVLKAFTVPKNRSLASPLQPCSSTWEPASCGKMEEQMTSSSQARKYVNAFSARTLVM
Nuclear receptor subfamily 4 group A member 2 (Homo sapiens), sequence (P43354 whole entry, looked up, the tested form may be a part): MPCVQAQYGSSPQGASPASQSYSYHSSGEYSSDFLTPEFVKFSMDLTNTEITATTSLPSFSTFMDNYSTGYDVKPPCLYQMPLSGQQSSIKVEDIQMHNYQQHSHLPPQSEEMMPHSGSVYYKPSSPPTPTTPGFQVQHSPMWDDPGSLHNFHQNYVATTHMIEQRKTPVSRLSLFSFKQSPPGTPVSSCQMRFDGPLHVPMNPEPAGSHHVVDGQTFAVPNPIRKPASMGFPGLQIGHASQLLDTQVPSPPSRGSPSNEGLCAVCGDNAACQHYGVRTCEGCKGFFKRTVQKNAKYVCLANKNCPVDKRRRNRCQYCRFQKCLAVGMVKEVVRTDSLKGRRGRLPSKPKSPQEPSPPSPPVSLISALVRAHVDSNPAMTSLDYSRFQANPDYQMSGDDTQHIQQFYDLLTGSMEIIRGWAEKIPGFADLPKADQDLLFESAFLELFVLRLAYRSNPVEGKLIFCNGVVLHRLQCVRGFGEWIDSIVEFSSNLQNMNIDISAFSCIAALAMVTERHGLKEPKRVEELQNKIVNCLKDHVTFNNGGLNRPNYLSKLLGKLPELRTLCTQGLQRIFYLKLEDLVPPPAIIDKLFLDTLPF
Myc proto-oncogene protein (Homo sapiens), sequence (P01106 whole entry, looked up): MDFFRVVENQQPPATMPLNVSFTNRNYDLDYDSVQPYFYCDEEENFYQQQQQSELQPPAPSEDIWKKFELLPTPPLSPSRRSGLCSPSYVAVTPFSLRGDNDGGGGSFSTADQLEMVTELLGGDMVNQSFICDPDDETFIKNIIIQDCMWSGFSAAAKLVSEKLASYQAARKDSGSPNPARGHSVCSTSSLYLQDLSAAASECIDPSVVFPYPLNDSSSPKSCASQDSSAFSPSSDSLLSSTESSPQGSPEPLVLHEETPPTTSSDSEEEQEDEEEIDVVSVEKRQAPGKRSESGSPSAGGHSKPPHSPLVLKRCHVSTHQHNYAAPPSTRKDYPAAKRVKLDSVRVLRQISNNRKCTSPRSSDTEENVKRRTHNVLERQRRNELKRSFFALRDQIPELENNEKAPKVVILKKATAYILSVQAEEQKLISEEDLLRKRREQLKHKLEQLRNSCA
Cellular tumor antigen p53 (Homo sapiens), sequence (P04637 whole entry, looked up): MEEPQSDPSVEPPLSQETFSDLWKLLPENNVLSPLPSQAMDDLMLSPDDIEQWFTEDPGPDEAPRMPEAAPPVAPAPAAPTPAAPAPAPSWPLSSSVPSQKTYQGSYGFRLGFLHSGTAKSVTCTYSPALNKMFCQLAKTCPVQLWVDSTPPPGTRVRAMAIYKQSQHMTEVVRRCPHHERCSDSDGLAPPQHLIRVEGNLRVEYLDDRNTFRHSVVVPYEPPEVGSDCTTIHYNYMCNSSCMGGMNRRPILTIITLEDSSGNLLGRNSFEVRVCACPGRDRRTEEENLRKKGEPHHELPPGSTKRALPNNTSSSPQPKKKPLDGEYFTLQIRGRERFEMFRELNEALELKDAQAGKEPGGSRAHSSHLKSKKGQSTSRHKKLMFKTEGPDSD
Hepatocyte nuclear factor 4-alpha (Homo sapiens), sequence (P41235 whole entry, looked up): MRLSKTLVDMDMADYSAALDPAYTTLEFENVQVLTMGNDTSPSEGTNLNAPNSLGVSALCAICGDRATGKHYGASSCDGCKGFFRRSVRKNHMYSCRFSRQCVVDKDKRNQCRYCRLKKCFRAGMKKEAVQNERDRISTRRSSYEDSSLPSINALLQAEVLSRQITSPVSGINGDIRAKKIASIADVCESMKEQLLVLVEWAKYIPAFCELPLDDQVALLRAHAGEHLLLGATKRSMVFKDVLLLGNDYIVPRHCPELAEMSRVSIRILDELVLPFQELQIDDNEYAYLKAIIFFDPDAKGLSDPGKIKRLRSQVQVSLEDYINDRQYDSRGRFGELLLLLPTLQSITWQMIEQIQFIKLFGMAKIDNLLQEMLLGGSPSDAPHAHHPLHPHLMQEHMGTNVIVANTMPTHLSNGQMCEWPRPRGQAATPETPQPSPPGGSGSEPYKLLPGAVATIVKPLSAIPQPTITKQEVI

On to `O=C1OC2(c3cc(Br)c(O)c(Br)c3Oc3c2cc(Br)c(O)c3Br)c2c(Cl)c(Cl)c(Cl)c(Cl)c21`, for which the result in assay [1], in assay [2], in assay [3], in assay [4], in assay [5] and in assay [6] was inactive. For the same compound, the call in assay [8] was inactive. Moreover, the half-maximal activity concentration (AC50) in assay [7] was 35.3 µM (active); in assay [9] it was 4.1 µM (active); in assay [10], 1.86 µM (active); in assay [11], 4.58 µM (active); in assay [12], 3.71 µM (active).
As for `O=C1CCCCCCCCCCCCCCO1`, the outcome in [1], in assay [2], in assay [13], in assay [4], in assay [5] and in [8] was inactive. Moreover, the AC50 is 74.4 µM (active) in assay [7]; 69.4 µM (active) in assay [14]; 26.5 µM (active) in assay [9]; 20 µM (active) in [10]; 17.9 µM (active) in [11]; 27.3 µM (active) in [12].
For the compound `C/C=C(\C)C(=O)OCc1ccccc1`, the compound was classed as inactive in [1], in [15], in assay [16], in assay [2], in assay [3] and in [4]. The call in [5], in assay [6], in [7], in assay [14] and in [8] was inactive.
On to `CCCCN`, for which the result in assay [1], in [17], in [2], in assay [13], in assay [3] and in [4] was inactive. Besides, the compound was classed as inactive in [5], in assay [6], in [7] and in assay [14].
In the case of `CC(c1cc2ccccc2s1)N(O)C(N)=O` (centres undefined), in [1], the half-maximal activity concentration (AC50) was 100 µM (active). Further, the call in assay [13], in assay [3], in assay [4], in assay [5], in assay [6] and in assay [7] was inactive. Besides, the call in assay [14] was inactive.
On to `CC(C)C[C@H]1C(=O)N2CCC[C@H]2[C@]2(O)O[C@](NC(=O)[C@@H]3C=C4c5cccc6[nH]c(Br)c(c56)C[C@H]4N(C)C3)(C(C)C)C(=O)N12`, for which the outcome in assay [1], in assay [16], in assay [13], in assay [5] and in [14] was inactive. Further, the AC50 in [3] was 3.24 µM (active); in assay [4], 3.81 µM (active); in assay [7], 3.7 µM (active).
As to `O=[N+]([O-])c1ccc(C=Cc2ccc([N+](=O)[O-])cc2S(=O)(=O)O)c(S(=O)(=O)O)c1`, the call in assay [1], in assay [17], in [15], in assay [2], in assay [3] and in [4] was inactive. The call in assay [5], in assay [6], in assay [7] and in [14] was inactive.
With `O=C(Oc1ccccc1)c1ccc(O)cc1`, the compound was called inactive in assay [1], in [15], in assay [16], in [13], in [3] and in assay [4]. The result in [5], in [6], in assay [7] and in assay [8] was inactive.
For the compound `CC1(C)[C@H]2CC[C@]1(C)[C@H](O)C2`, the call in [1], in assay [15], in assay [16], in [2], in [13] and in [3] was inactive. Further, the call in assay [4], in [5], in assay [7] and in assay [8] was inactive.
In the case of `C=C[Si](OCC)(OCC)OCC`, the compound was called inactive in assay [1], in assay [15], in assay [16], in assay [13], in [3] and in assay [5]. Also, the outcome in assay [6], in assay [7], in assay [14], in assay [8], in assay [9] and in assay [10] was inactive. Also, the outcome in assay [11] and in [12] was inactive.
With `CCCCC(CC)COC(=O)/C=C\C(=O)OCC(CC)CCCC` (centres undefined), the call in assay [1], in assay [2], in assay [13], in [3], in assay [4] and in assay [5] was inactive. Also, the compound was called inactive in assay [14], in assay [8], in [9], in assay [10], in assay [11] and in assay [12]. The half-maximal activity concentration (AC50) is 45.6 µM (active) in assay [6] and 9.08 µM (active) in assay [7].
